Source: PubChem BioAssay AID602428 (Sanford-Burnham Center for Chemical Genomics, 2012)
Hit rate of the full screen: of about 2,500 compounds, about 980 (39%) were called active. This is one part of a sample in which actives are shown more often than they occur.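 Rule for the calls: active = mean inhibition at 5 µM reaching about 45% (limit read from the data); inactive = the rest.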

Assay: Gli-SUFU pathway antagonists, confirmation, single concentration, luciferase luminescence, Sufu-KO-LIGHT cells (AID 602428);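 note: plate controls were DMSO-treated cells for no effect and wells lacking cells for full effect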
Conditions: Gli luciferase reporter, at 5 µM, hits give high values

Row | Compound | inhibition
1 | CCOc1cccc(=NC2CCCCC2)c2c(C)[nH]c(C)c12 | 86.4% (active)
